HEK293 tox: kills HEK 293 cells. HEK 293 viability, ATP luminescence (CellTiter-Glo), 48-72 h. Potency, µM (series often up to 115 µM), without a hit: at the top dose activity change, negative = cytotoxicity, hits mostly inhibitors. 94,000 compounds, 6.6% hits. AID 1345083; note: nearly all actives have a fitted effect of over 60% in size
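ATP-coupled CellTiter-Glo luminescence served as viability read-out, recorded 10 min after reagent addition at room temperature. HEK 293 cells, 250 cells/well, had been incubated with pintool-transferred compound for 48 or 72 hr at 37 degree Celsius.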
NIH3T3 tox: cytotoxic compounds in NIH 3T3 cells; Potency, µM (highest dose often 96.7 µM), without a hit: top-dose activity change, negative = cytotoxicity, most hits filed as inhibitors; 94,000 compounds, 4.3% hits; NIH 3T3 viability, CellTiter-Glo ATP luminescence, 48-72 h; note: nearly all actives have a fitted effect of over 55% in size
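ATP-dependent luminescence (CellTiter-Glo) served as the viability signal for NIH 3T3 cells treated with compound for 48 or 72 hr at 37 °C.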
NPR1 antag: human Npr1 receptor antagonism; P16066; HEK293 hNpr1 GloSensor cGMP, ANP-stimulated luminescence; Potency, µM (titrated, usually from 46.3 µM), for the others: top-dose activity change, negative = inhibition, hits mostly inhibitors; 76,000 compounds, 1.6% hits; AID 1347048; calls by dose curve; note: nearly all actives have a fitted effect of over 60% in size
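Compound pre-incubated 30 min at room temperature on GloSensor-loaded HEK293 cells stably carrying hNpr1 and the pGS-40F cGMP biosensor. Stimulation uses hNppA at 0.1 nM final; luminescence is taken at baseline and 20 min post-agonist.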
FLuc inh: inhibitors of firefly (Photinus pyralis) luciferase; P08659; Potency, µM (top dose mostly 115 µM), actives largely listed as inhibitors; purified P. pyralis luciferase, luminescence, biochemical; 76,000 compounds, 2.5% hits; AID 1347043; note: nearly all actives have a fitted effect of over 65% in size
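Purified P. pyralis luciferase (10nM final) in 50mM Tris acetate pH 7.5, 10mM Mg acetate, 0.01% Tween-20, 0.05% BSA with 10uM D-luciferin and 10uM ATP. Compounds titrated qHTS. Luminescence imaged on CCD.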
GPT2 inh: inhibitors of human GPT2 alanine aminotransferase. 100,000 compounds, 0.25% hits. Recombinant GPT2, coupled pyruvate oxidase/HRP Amplex Red fluorescence. Q8TD30. Potency, µM (doses to about 57.7 µM), for inactives: top-dose activity change, negative = inhibition, actives largely listed as inhibitors; note: nearly all actives have a fitted effect of over 60% in size
Target sequence (Q8TD30 whole entry, looked up): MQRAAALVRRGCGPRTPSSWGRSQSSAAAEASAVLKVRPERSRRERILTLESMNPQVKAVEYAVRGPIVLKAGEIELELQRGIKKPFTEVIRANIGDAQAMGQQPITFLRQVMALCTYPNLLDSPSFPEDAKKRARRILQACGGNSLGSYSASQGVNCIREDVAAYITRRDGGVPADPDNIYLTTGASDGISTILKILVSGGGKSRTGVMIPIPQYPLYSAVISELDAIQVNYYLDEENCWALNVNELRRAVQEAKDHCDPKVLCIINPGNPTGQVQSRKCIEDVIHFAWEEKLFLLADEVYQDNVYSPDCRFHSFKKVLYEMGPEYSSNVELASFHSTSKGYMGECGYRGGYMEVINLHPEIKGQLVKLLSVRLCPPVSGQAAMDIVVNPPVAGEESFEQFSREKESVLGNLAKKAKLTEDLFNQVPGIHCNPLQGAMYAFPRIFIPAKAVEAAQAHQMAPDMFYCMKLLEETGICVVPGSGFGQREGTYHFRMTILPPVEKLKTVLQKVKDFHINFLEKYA
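Fluorescence read-out: pyruvate from GPT2 turnover coupled to pyruvate oxidase, HRP and Amplex Red (0.2mM ThPP, 0.2U/mL PO and HRP, 50uM Amplex final). Substrates 250uM a-KG, 2mM L-alanine; enzyme 10ng/uL; 30 min RT.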
* marks the source's active call; other numbers are inactive results; i = inactive; ? = inconclusive; / = no result given; ! = not active in a repeat; [ ] = another dose, or the depositor's remark. Sampled rows, rich in hits. Any-hit rate of the full collection: about 10%. Unless noted, calls come from the whole dose curve; as a rule, active = well fitted curve in the direction sought with a large enough effect; inconclusive = small, poorly fitted or top-dose-only effect, or another doubt; inactive = no such curve, though single readings can be large; an effect the other way counts as inactive or inconclusive. % is set by controls: 0 for no effect and ±100 for the full control effect; potency is the fitted concentration of half-maximal effect.

SMILES	HEK293 tox	NIH3T3 tox	NPR1 antag	FLuc inh	GPT2 inh
O=C(COc1ccccc1)N1CCCCCC1c1nnc(-c2ccccc2)o1 (centres undefined)	-10%	-15%	/	/	3%
C=CCn1cc2c3c(cccc31)[C@H](CC(C)C)N[C@H](C(=O)NCCCN1CCCC1=O)C2	40µM*	?	1%	i	?
COc1ccc(-c2cc(-c3ccc([S+](C)(=O)[O-])cc3)cn3cncc23)cc1	?	?	-17%[70.6 µM]	i	-3%[88.5 µM]
CCN1c2cc(C(=O)Nc3ccc(C(C)C)cc3)ccc2C(=O)N2CCCCC21 (centres undefined)	18µM*	?	4%	?	1%
O=C(N[C@H]1[C@H](O)[C@H](O)C[C@@H]1c1ccc(C(F)(F)F)nc1)c1ccc2c(c1)OCCO2	-8%[172 µM]	-22%[174 µM]	-2%[70.6 µM]	i	i
CC(C)c1noc(CC2CCN(C(=O)c3ccc(F)cc3Cl)CC2)n1	?	i	?	i	i
O=C(c1ccc(Cl)cc1)N1CC2(CCCN2Cc2ccc(C(F)(F)F)cc2)Cc2ccccc21 (centres undefined)	?	?	/	/	2%
O=C(OCc1ccccc1)N1CCOCC12CCN(Cc1nccs1)CC2	?	?	?	i	i
Cc1cc(C)cc(NC(=O)c2cc(-c3ccc[nH]3)n[nH]2)c1	?	?	-3%	20µM*	3%
O=C(NC1CCN(c2cc(-c3ccc(F)cc3)[nH]n2)C1)c1ccccc1Cl (centres undefined)	?	?	-23%	i	?
COc1ccc(N2CCN(C(=O)Cn3c(-c4cccc(Cl)c4)nc(C)c(CCO)c3=O)CC2)cc1	45µM*	-13%	-13%	i	1%
O=C(OCc1ccccc1)N1CCOCC12CCN(Cc1ccncc1)CC2	50µM*	35µM*	-5%[70.6 µM]	i	i
COc1ccc(Nc2ccnc(N3CCCC(C(=O)N4CCCC(C)C4)C3)n2)cc1 (centres undefined)	?	45µM*	/	/	-8%
Cc1ccc(S(=O)(=O)N2CCCC(Cn3c(C4CC4)nc4cccnc43)C2)c(C)c1 (centres undefined)	35µM*	?	-24%	i	i
CCOC(=O)[C@@H]1[C@@H](OC)C(=O)N(C)C12CCN(C(=O)OCC(C)C)CC2	-6%	?	/	/	/
CC(=O)Nc1ccc(CN2CCN3C(=O)N(Cc4ccc(C)cc4)C[C@H]3C2)cc1	79µM*	-6%[174 µM]	-26%[70.6 µM]	i	-1%[88.5 µM]
O=C(c1cccc(Cl)c1)N1CCN(C(=O)c2nc3cccnc3n(Cc3ccccc3)c2=O)CC1	?	?	/	/	i
O=C1CC2(CCN(C(=O)C3CCN(C(=O)c4ccc(F)cc4)CC3)CC2)Oc2ccccc2N1	?	-25%	/	/	i
CCC1=C(C(=O)OC)C(c2ccc(OC)cc2OC)N2C(CC(=O)N3CCOCC3)=CSC2=N1 (centres undefined)	-3%	i	-15%	i	i
COc1cccc(-c2cccc(CN3CCCC3C(=O)NCc3cccc(F)c3)c2)c1 (centres undefined)	?	35µM*	/	/	i
O=[S+]([O-])(c1ccccc1)N1CCN(c2nccc(Nc3ccccc3Cl)n2)CC1	?	28µM*	/	/	i
O=C(NC1CCN(C(=O)c2ccc(-c3cccs3)cc2)CC1)c1ccc(F)cc1	?	-11%	/	/	i
COc1ccc(-c2cc(C[C@@H]3CC[C@H](O)[C@@H](CNCc4cccc(Cl)c4)O3)no2)cc1	28µM*	?	?	50µM*	?
O=C(NCCc1ccncc1)C1c2ccccc2C(=O)N(C2CCCCC2)C12CCCCC2 (centres undefined)	40µM*	?	-30%	i	-9%
COc1ccc(C(=O)NC2CCN(C(=O)N3CC4CC(C3)[C@H]3CCCC(=O)N3C4)CC2)cc1F (some centres undefined)	2%	-11%	0%	i	?
SMILES	HEK293 tox	NIH3T3 tox	NPR1 antag	FLuc inh	GPT2 inh
OC[C@@H]1CN(Cc2ccc(F)cc2)C[C@H]1c1nc(-c2ccncc2)no1	?	?	14µM*	?	-21%
COc1ccc(-c2cn3c(n2)N(C(=O)c2cccs2)CCC3)cc1	?	3%	-4%	35µM*	i
COc1ccc(-c2ccc3ncc(Nc4ccnc(N5CCOCC5)c4)n3n2)cc1OC	?	45µM*	3%[70.6 µM]	?	?
CCCN1CCCC2(Cc3ccccc3CN(C(C)=O)C2)C1 (centres undefined)	-27%[172 µM]	-21%[138 µM]	/	/	i
COc1ccc(C(=O)NCC2(COc3ccccc3)C[C@@H](O)[C@@H](O)C2)cc1 (some centres undefined)	-14%[172 µM]	45µM*	-1%[70.6 µM]	i	i
COc1cccc(-c2cccc(C(=O)N3CCN(C(=O)C4CC4)CC3)c2)c1	?	-27%	/	/	3%
O=C1NCc2ccccc2CC12CCCN(Cc1ccccc1F)C2 (centres undefined)	-12%	5%	/	/	-4%
CCCN(CC1CC1)C(=O)c1coc(COc2ccc3sc(C)nc3c2)n1	40µM*	?	?	i	-18%
COc1ccc(CCNC(=O)c2nc3cccnc3n(CC(C)C)c2=O)cc1	?	45µM*	/	/	i
Cc1cnc(-c2ccccc2)n1CC1CCCN(Cc2ccc(C#N)cc2)C1 (centres undefined)	?	?	/	/	-9%
O=C(NCc1cccc(C(F)(F)F)c1)c1cn2cc(-c3ccc(C(F)(F)F)cc3)sc2n1	?	?	/	/	i
O=C(NCc1ccc(F)cc1)C1c2ccccc2C(=O)N(Cc2ccccc2)C12CCCC2 (centres undefined)	40µM*	35µM*	-12%	i	0%
Cc1ccc(C2Cn3nnc(C(=O)N4CCN(C(=O)c5cccc(N(C)C)c5)CC4)c3CO2)cc1 (centres undefined)	18µM*	-19%	?	?	-22%
Cc1ccc(C(=O)N2CCC(CCC(=O)NC3CCCCCC3)CC2)cc1	?	?	-20%	40µM*	?
Clc1cccc(-c2cnc([C@@H]3COCCN3Cc3ccccc3)[nH]2)c1	100µM*	79µM*	?	i	-1%[88.5 µM]
COc1ccccc1Nc1ccnc(N2CCC(C(=O)NCc3cccc(C(F)(F)F)c3)CC2)n1	?	32µM*	/	/	-15%
COc1ccc(CN(C(=O)c2ccco2)c2ccc(CC(=O)NC(C)c3ccccc3)cc2)cc1 (centres undefined)	?	?	-26%	i	1%
Cn1cnc(S(=O)(=O)N2CCCC(Cc3noc(-c4ccccc4)n3)C2)c1 (centres undefined)	?	?	2%	35µM*	?
COCCN1CCN(C[C@@H]2C=C(C)[C@H](Cc3nnc(-c4ccc(OC)cc4)o3)C[C@H]2C(C)C)CC1	40µM*	40µM*	0%	i	-8%
Cc1ccc(NC(=O)Nc2ccc(C)n(CC(=O)Nc3ccccc3)c2=O)cc1	8%	i	0%	0.79µM*	-18%
NC(=O)c1cccc(-c2cc3c(cn2)CN(CCc2ccccc2)CCN3)c1	?	89µM*	-6%[70.6 µM]	?	-22%[88.5 µM]

Assay outcomes deposited in PubChem BioAssay by National Center for Advancing Translational Sciences (NCATS).
